Reference: PubChem BioAssay (NCI)
The panel holds about 83,000 compounds, 20% with a hit somewhere; the sample as a whole holds those more often.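 In brief: 96-well plates, 48 h treatment, single concentration, percent growth endpoint.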 The source made the active and inactive calls. The calls were made as follows: active = growth percent below 10; inactive = the rest.

How the values were obtained:
Assay in all cases: NCI-60 one-dose screen, 48 h (100 = growth as untreated, 0 = no growth, -100 = all killed)
Conditions in all cases: 10 µM unless noted
OVCAR-5 ovarian = tested on: OVCAR-5 ovarian
OVCAR-4 ovarian = tested on: OVCAR-4 ovarian
SK-OV-3 ovarian = tested on: SK-OV-3 ovarian
IGROV1 ovarian = tested on: IGROV1 ovarian
OVCAR-3 ovarian = tested on: OVCAR-3 ovarian
HS 578T breast = tested on: HS 578T breast
NCI/ADR-RES ovarian = tested on: NCI/ADR-RES ovarian
T-47D breast = tested on: T-47D breast
OVCAR-8 ovarian = tested on: OVCAR-8 ovarian

Measured: growth

COc1ccc(C(=O)/C=C/c2c(Cl)nc3c(c(C)nn3-c3ccccc3)c2-c2ccc(Br)cc2)cc1
inactive: OVCAR-5 ovarian 99.6% | OVCAR-4 ovarian 107% | SK-OV-3 ovarian 97.3% | IGROV1 ovarian 116% | OVCAR-3 ovarian 115% | HS 578T breast 113% | NCI/ADR-RES ovarian 108% | T-47D breast 100%

COc1ccc2nc3cc(Cl)ccc3c(Nc3cc(C(C)C)c(O)cc3C)c2c1
inactive: OVCAR-8 ovarian 50.4% | OVCAR-5 ovarian 68.7% | OVCAR-4 ovarian 30.2% | SK-OV-3 ovarian 63.3% | HS 578T breast 65.5% | NCI/ADR-RES ovarian 38% | T-47D breast 13.9%

CCOC(Cc1c(N)[nH]c(=S)[nH]c1=O)OCC
inactive: OVCAR-8 ovarian 96.2% | OVCAR-5 ovarian 93.9% | SK-OV-3 ovarian 107% | IGROV1 ovarian 104% | OVCAR-3 ovarian 120% | HS 578T breast 120% | NCI/ADR-RES ovarian 102% | T-47D breast 99%

CCSc1nnc2n(Cc3ccccc3)c(=O)c3c(C)c(C(N)=O)sc3n12
inactive: OVCAR-5 ovarian 94.3% | OVCAR-4 ovarian 99.5% | SK-OV-3 ovarian 88.5% | IGROV1 ovarian 101% | OVCAR-3 ovarian 119% | HS 578T breast 101% | NCI/ADR-RES ovarian 97.1% | T-47D breast 99.8%

Cc1nn(-c2ccc(Cl)cc2)c2nc3c(nc12)c(=O)oc1ccccc13
inactive: OVCAR-5 ovarian 98% | OVCAR-4 ovarian 113% | SK-OV-3 ovarian 107% | IGROV1 ovarian 119% | OVCAR-3 ovarian 118% | HS 578T breast 107% | NCI/ADR-RES ovarian 102% | T-47D breast 111%

CCc1ccc(CCN2C(=O)c3ccccc3C2=O)nc1
inactive: OVCAR-8 ovarian 102% | OVCAR-5 ovarian 129% | OVCAR-4 ovarian 101% | SK-OV-3 ovarian 98.1% | HS 578T breast 119% | NCI/ADR-RES ovarian 128% | T-47D breast 94.8%

Cc1nn(-c2ccc(Cl)cc2)c2nc3c(nc12)C(=O)c1ccccc1-3
inactive: OVCAR-5 ovarian 90.8% | OVCAR-4 ovarian 34.5% | SK-OV-3 ovarian 32.7% | IGROV1 ovarian 77.3% | OVCAR-3 ovarian 62.8% | HS 578T breast 63.7% | NCI/ADR-RES ovarian 62.9% | T-47D breast 73.7%

O=C1Cc2cc(CCN3CCN(CCOCCO)CC3)c(Cl)cc2N1Cc1ccc(-c2ccccc2-c2nn[nH]n2)cc1
inactive: OVCAR-5 ovarian 96.6% | OVCAR-4 ovarian 89.6% | SK-OV-3 ovarian 93.8% | IGROV1 ovarian 107% | OVCAR-3 ovarian 94.5% | HS 578T breast 85% | NCI/ADR-RES ovarian 90.6% | T-47D breast 101%

CO[C@H]1/C=C/O[C@@]2(C)Oc3c(C)c(O)c4c(O)c(c(/C=N/N5C(C)CN(Cc6ccccc6)CC5C)c(O)c4c3C2=O)NC(=O)/C(C)=C\C=C\[C@H](C)[C@H](O)[C@@H](C)[C@@H](O)[C@@H](C)[C@H](OC(C)=O)[C@@H]1C (stereo not given in full)
inactive: OVCAR-8 ovarian 75.6% | OVCAR-5 ovarian 99.1% | OVCAR-4 ovarian 89.8% | SK-OV-3 ovarian 116% | HS 578T breast 84.6% | T-47D breast 81.4%
active: NCI/ADR-RES ovarian -20.3%

CN(C(=O)c1ccccc1)N(C)C(=O)c1ccccc1
inactive: OVCAR-8 ovarian 103% | OVCAR-5 ovarian 99.3% | SK-OV-3 ovarian 105% | IGROV1 ovarian 95.2% | OVCAR-3 ovarian 127% | HS 578T breast 109% | NCI/ADR-RES ovarian 108% | T-47D breast 94.5%

CCOC(=O)c1c(C)c(C(=O)OCC)n(C)c1C
inactive: OVCAR-8 ovarian 120% | OVCAR-5 ovarian 114% | OVCAR-4 ovarian 101% | SK-OV-3 ovarian 98% | HS 578T breast 92.6% | NCI/ADR-RES ovarian 118% | T-47D breast 90.7%

Cc1c(C(N)=O)sc2c1c(=O)n(Cc1ccccc1)c1nnc(SCC(=O)Nc3ccc(Cl)cc3)n21
inactive: OVCAR-5 ovarian 64.9% | SK-OV-3 ovarian 24.8% | IGROV1 ovarian 23.1% | NCI/ADR-RES ovarian 82.2%
active: OVCAR-4 ovarian -80.2% | OVCAR-3 ovarian -3.77% | HS 578T breast 6.54% | T-47D breast -23.9%

c1ccc(-c2nn[nH]n2)c(-c2ccc(CN3CCN(c4nsc5ccccc45)CC3)cc2)c1
inactive: OVCAR-5 ovarian 96.8% | OVCAR-4 ovarian 85.6% | SK-OV-3 ovarian 105% | IGROV1 ovarian 113% | OVCAR-3 ovarian 91.4% | HS 578T breast 105% | NCI/ADR-RES ovarian 92% | T-47D breast 68.7%
